{
  "source": "PubChem BioAssay (NCI)",
  "note": "The panel holds about 83,000 compounds, 20% with a hit somewhere; the sample as a whole holds those more often.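 Results are percent growth after 48 hours of single-concentration exposure. 100 means growth as in untreated cells, lower positive values show inhibition; negative values down to -100 show cell death.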 Activity calls are given as the source filed them. The calls were made as follows: active = growth percent below 10; inactive = the rest.",
  "data": [
    {"tested_on": "HCC-2998 colon", "experiment": "NCI-60 one-dose screen, 48 h (100 = growth as untreated, 0 = no growth, -100 = all killed)", "conditions": "10 µM unless noted", "values": [
      {"smiles": "O=C(N/N=C/c1ccc(Cl)cc1Cl)c1ccc2nc(-c3ccc(Cl)cc3)[nH]c2c1", "growth": "3.69% (active)"},
      {"smiles": "O=C(Cn1nnc([N+](=O)[O-])n1)c1ccccc1", "growth": "102% (inactive)"},
      {"smiles": "O=C1NC(=Nc2ccc(O)cc2)S/C1=C\\c1cccs1", "growth": "59% (inactive)"},
      {"smiles": "NC(=O)c1ccc(NC(=O)c2oc3ccccc3c2-c2cnn(-c3ccccc3)c2)cc1", "growth": "28.7% [50 µM] (inactive)"},
      {"smiles": "CCOC(=O)/C=C/c1c(C)[nH]c(=O)[nH]c1=O", "growth": "107% (inactive)"},
      {"smiles": "Cc1cccc(NC(=O)CSc2nc3ccc([N+](=O)[O-])cc3[nH]2)c1", "growth": "96.9% (inactive)"},
      {"smiles": "NS(=O)(=O)c1ccc(N/C=C/C(=O)c2cc3ccccc3oc2=O)cc1", "growth": "109% (inactive)"},
      {"smiles": "C=CC(C)(O)CC/C=C(\\CO)C(=O)OC1C(C)OC(O[C@](C)(C=C)CC/C=C(\\CO)C(=O)O[C@H]2C[C@@]3(C(=O)OC4OC(CO)C(O)C(O)C4OC4OC(C)C(OC5OC(CO)C(O)C5O)C(OC5OC(CO)C(O)C(O)C5O)C4O)C(CC2(C)C)C2=CCC4[C@@]5(C)CC[C@H](OC6OC(COC7OC(C)C(O)C(O)C7OC7OCC(O)C(O)C7O)C(O)C(O)C6NC(C)=O)C(C)(C)C5CC[C@@]4(C)[C@]2(C)C[C@H]3O)C(O)C1O", "note": "(some centres undefined)", "growth": "-90.5% (active)"},
      {"smiles": "Nc1nc(C(=O)N/N=C/c2ccc(N3CCOCC3)cc2)nn1-c1ccc(S(N)(=O)=O)cc1", "growth": "104% (inactive)"}
    ]}
  ]
}
